An excerpt weighted towards active compounds, which were near 1.5% of everything screened.
BRCA1 expr up – qHTS Assay to Identify Small Molecule Activators of BRCA1 Expression; AID 624202, 2012; Potency, µM (titrated, usually from 46.1 µM), for the others: at the highest dose activation, actives largely listed as activators; MCF7-BRCA1-FFLuc reporter, luminescence, 48 h; response scale: scaled: vehicle 0%, 10 µM genistein 100%; 1.1% of 380,000 active; also: potency is read from the fitted curve at half-maximal effect; nearly all actives have a fitted effect of over 80% in size
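Luminescence from a BRCA1-driven firefly luciferase in MCF7 cells was the read-out, taken 15 min after substrate addition following 48 h compound exposure at 37 °C. Data were normalized to a 10 microM genistein control and DMSO vehicle.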
pAkt inh – HTS Assay for Inhibitors of Akt Phophorylation: Primary Screen | Neuro2A IGF-stimulated pAkt S473 HTRF, 20 min; hits give low values | activity change, % for hits at 50 µM | 0.32% of 360,000 active; in the data active = activity change below about -80%; inconclusive = mostly about -51% to -80%; also: % is scaled to controls: 0 for no effect and ±100 for the full control effect
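Neuro2A cells in DMEM with 0.5% FBS, overnight at 37 deg C, given compound at single 50 µM final, then IGF (6 nM final) for 20 min at 37 deg C. Lysed; phospho-Akt Ser473 by HTRF after 24 h, 665/615 ratio.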
TCR act – Activators of T cell receptors: qHTS campaign; primary human leukocytes, anti-CD3, IL-2 HTRF, 48 h; Potency, µM (titrated, usually from 9.22 µM), inactives show at the highest dose activation of IL-2 secretion, usual class: activators; 330,000 tested, under 10 active; AID 504894, 2011; also: % of control where 0% means no effect
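Primary human leukocytes were stimulated with a-CD3 beads plus compounds for 48 hr without co-stimulation; secreted IL-2 was quantified by HTRF using a-IL-2-K (europium cryptate) and a-IL-2-d2, excited at 320nm with acceptor emission read at 665nm.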
PINK1 expr mod – A Quantitative High throughput Screen to Identify Chemical Modulators of PINK1 Expression | PINK1 immunofluorescence, high-content cytometry, 24 h | Potency, µM (highest dose often 76.6 µM), for the others: at the top dose activation (PINK1 increase), hits mostly activators | 0.2% of 410,000 active; active = well fitted activation curve with a large enough effect; inconclusive = small, poorly fitted or top-dose-only effect; cell line not stated here; also: potency is read from the fitted curve at half-maximal effect; % of control where 0% means no effect; nearly all actives have a fitted effect of over 65% in size
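Decision-based qHTS: stable cells, 24 h exposure to five compound concentrations, CCCP as control. Fixed cells stained for PINK1 plus nuclear, mitochondrial and cell markers, cytometer read.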
Active calls of the source: *; i = inactive; ? = inconclusive; nt = no result shown; [ ] = another dose, or the depositor's remark. Unless noted, calls follow the shape of the dose curve; as a rule, active = well fitted curve in the direction sought with a large enough effect; inconclusive = small, poorly fitted or top-dose-only effect, or another doubt; inactive = no such curve, though single readings can be large; an effect the other way counts as inactive or inconclusive.

SMILES	BRCA1 expr up	pAkt inh	TCR act	PINK1 expr mod
O=C(c1ccc2oc(CCCc3ccccc3)nc2c1)N1CCCC1	7.08µM*	i	6.9%	0.5%
Cc1ccc(CN2CCC(C3(c4ccccn4)NC(=O)N(CC4CCCO4)C3=O)CC2)cc1C (centres undefined)	nt	nt	nt	2.1%
O=C(O)c1cccc(S(=O)(=O)Nc2ccc3[nH]c(=O)[nH]c3c2)c1	2.9%	i	1.7%	-1.1%
C/C(=N\Nc1nccnc1Cl)c1ccc(F)cc1	8.91µM*	i	0.0%	3.5%
COc1ccc(C(=O)CSc2nnc3ccccn23)cc1OC	29.9%	i	-1.6%	-0.1%
CCCCNc1ccc(/C=C2\C=Cc3ccccc32)cc1	6.31µM*	nt	nt	0.8%
COC(=O)[C@@H]1CCCN1Cc1ccc2c(c1)CN(Cc1ccccc1F)CCO2	nt	nt	nt	-0.3%
O=C(Nc1sc(-c2ccccc2)cc1C(=O)O)c1ccccc1	11.2µM*	i	-9.6%	-0.7%
CCc1ccc(NC(=S)N2CCN(C)CC2)cc1	11.2µM*	i	10.7%	-0.6%
Fc1ccccc1COc1ccc(C(=S)N2CCCC2)cc1	11.2µM*	i	2.0%	2.2%
Cc1ccc(NC(=O)N2CCCCCC2)cc1	7.94µM*	i	1.4%	3.3%
O=C(CNC(=O)c1ccco1)Nc1ccc(Cl)cc1	12.6µM*	i	-8.6%	-0.1%
O=C(NCC1Cc2cc(F)cc(-c3cnccn3)c2O1)c1cccc(Cl)c1 (centres undefined)	nt	nt	nt	-0.4%
O=C(NC(=S)NNC(=O)c1ccccc1O)c1ccc(F)cc1	-2.1%	i	-3.3%	-0.7%
Cc1ccc(C(=O)CSc2nc3ccccc3c(=O)n2-c2ccccc2)s1	6.3%	-100.1%*	-1.7%	4.4%
CN(C(=O)c1cc2c(=O)n3ccccc3nc2n1C)C1CCCCC1	1.41µM*	i	-5.5%	1.1%
CCCCNc1cc(=O)n(C)c(=O)n1C	-7.4%	i	-4.9%	-1.2%
COCC1CCCN(Cc2ccc3c(c2)CN(C(=O)c2ccc(-c4ccc(C)o4)cc2)CCO3)C1 (centres undefined)	nt	nt	nt	0.9%
CN(C)c1ncc2nc(-c3ccc(F)cc3)c(=O)n(C[C@H]3CCCO3)c2n1	nt	nt	nt	0.8%
CCC1CN(CCNC(=O)c2ccccc2-n2cccn2)Cc2cc(OC)ccc2O1 (centres undefined)	nt	nt	nt	-0.3%
CN(C)c1ccc(/C=N/NC(=O)c2ccn(C)n2)cc1	?	i	-13.8%	0.7%
Cc1ccc(NC(=O)C2Cc3ccccc3C(=O)O2)cc1 (centres undefined)	3.98µM*	i	0.0%	-0.7%
Cc1ccc(NC(=S)N2CCCCCC2)cc1	12.6µM*	i	3.2%	0.4%
O=C1c2ccccc2NC(c2ccccc2)N1c1ccc(O)cc1 (centres undefined)	24.1%	i	-0.2%	nt
CCc1ccc(-c2cnc3ccccc3n2)cc1NC(=O)CNC(=O)c1ccccc1	7.94µM*	i	0.6%	-1.1%
SMILES	BRCA1 expr up	pAkt inh	TCR act	PINK1 expr mod
COc1ccc(C2C=C(c3ccc(Cl)cc3)Nc3nc(-c4ccc(Cl)cc4)nn32)cc1 (centres undefined)	nt	nt	nt	15.8µM*
COc1cc(C2C3CN(C)CC=C3C(C#N)=C(N)C2(C#N)C#N)ccc1OC(C)C (centres undefined)	-17.8%	i	nt	39.8µM*
COc1cc(OC)c(C2CC(=O)N3CN(c4ccc(C)cc4)CSC3=C2C#N)cc1OC (centres undefined)	6.31µM*	i	3.2%	1.7%
CN(C)c1ccc(/C=C/c2ccnc3c(Cl)ccc(Cl)c23)cc1	4.3%	nt	nt	10.9%
CC(C)N1CCc2c(sc(N)c2C#N)C1	2.0%	i	nt	2.82µM*
O=C(Nc1ccc2nccnc2c1)c1cnccn1	11.2µM*	i	-3.2%	-2.8%
O=C1c2ccccc2NC(c2cccc(O)c2)N1O (centres undefined)	-18.6%	i	2.9%	-2.5%
Cc1ccc(NC(=O)CSCc2ccco2)cc1	10µM*	i	3.0%	-2.5%
CCc1ccc(NC(=O)N2CCCCCC2)cc1	7.08µM*	i	5.0%	0.2%
Cc1ncc2c(c1CNC(=O)/C=C/c1cccs1)CCN(C(=O)C1CC(=O)OC13CCCCC3)C2 (centres undefined)	nt	nt	nt	-0.1%
CCCC(=O)Oc1ccc2[nH]c(C(=O)c3cc4ccccc4[nH]3)cc2c1	0.0%	nt	nt	0.1%
CC1CCN(C(=S)NCCc2ccccc2)CC1	7.08µM*	nt	4.4%	-0.8%[38.3 µM]
Cc1cccc(C(=O)OCC(=O)c2ccc3c(c2)OCO3)c1O	6.31µM*	i	-5.6%	6.8%
COc1ccc(C(=O)CC(=O)c2ccccc2)cc1	7.94µM*	i	6.2%	1.0%
Cn1ccsc1=NC(=O)c1ccc(=O)[nH]c1	1.2%	i	-9.7%	0.6%
COc1ccc2c(c1)CCC/C2=N/OC(=O)c1ccccc1OC	13.9%	i	-6.0%	0.6%
COc1cc(Cl)c(C)cc1NC(=O)CCc1c(C)nc2c3cccnc3nn2c1C	nt	nt	nt	-0.3%
COc1ccc(NC(=O)C2Cc3ccccc3O/C2=N\O)cc1 (centres undefined)	10µM*	i	-4.2%	0.6%
COc1cc(=O)n2c(c1C(=O)N(C)Cc1nonc1C)CCN(C(=O)c1ccc(C)c(C)c1)CC2	nt	nt	nt	-0.6%
NC(=O)c1sc2nc3c(cc2c1N)CCC3	8.91µM*	i	1.7%	-0.4%
CC(C)(C)OC(=O)N/N=C/c1ccc(Br)cc1	3.55µM*	i	0.9%	-0.1%
COc1ccc(CN2CCOc3ccc(CN4CCC(O)(c5cccnc5)CC4)cc3C2)cc1OC	nt	nt	nt	-0.5%
Brc1ccc(COc2ncnc3ccccc23)cc1	12.2%	i	-3.2%	1.6%
N#Cc1cnc2sc3ccccc3n2c1=N	?	-118.1%*	4.4%	-0.3%
COc1ccc(C2C(C(=O)OCC3CCCO3)=C(C)NC3=C2C(=O)CC(c2ccco2)C3)cc1O (centres undefined)	0.7%	-113.2%*	3.6%	1.2%
SMILES	BRCA1 expr up	pAkt inh	TCR act	PINK1 expr mod
CSC(=S)N/N=C/c1ccc(N(C)C)cc1	0.3%	i	-7.6%	2.1%
Cc1nc(C)c(CC(=O)N2CCOc3ccc(CN4CCN(c5ccccn5)CC4)cc3C2)s1	nt	nt	nt	-0.5%
COc1ccc(Nc2nc3ccccc3s2)cc1	5.01µM*	i	7.1%	2.9%
Cc1ccc(S(=O)(=O)N(C)CC(=O)N2CCCCCCC2)cc1	-1.4%	i	3.3%	-2.3%
CCOC(=O)C1CCN(Cc2ccc(O)c3ncccc23)CC1	-88.5%	i	4.1%	25.1µM*
O=C(NCC1(N2CCOCC2)CCCC1)c1cnn(-c2ncc3c(n2)-c2ccccc2CC3)c1C1CC1	nt	nt	nt	0.5%
COc1cc2nc(N3CCCN(C)CC3)nc(N)c2cc1OC	2.9%	nt	nt	1.2%

Screening results as filed in PubChem.
